Results: PubChem BioAssay (EPA / NIEHS)
Active and inactive are the calls of the source. How the source made its calls: active means hit-call score of the fitted dose curve at least 0.9, where 1 is the maximum; inactive means score below 0.9.

Experiment: ATG_GLI_CIS: Attagene CIS-FACTORIAL HepG2 Assay for human Zinc Finger Protein GLI1 (AID 2282945)
Settings: HepG2, Attagene cis-factorial reporter mRNA, GLI element; actives raise or lower the signal
Method: ATG_CIS is a cell-based, multiplexed-readout assay that uses HepG2, a human liver cell line, with measurements taken at 24 hours after chemical dosing in a 24-well plate.ATG_GLI_CIS is one of 52 assay component(s) measured or calculated from the ATG_CIS assay. It is designed to make measurements of mRNA induction, a form of inducible reporter, as detected with fluorescence intensity signals by Reverse transcription polymerase chain reaction (RT-PCR) and Capillary electrophoresis technology.Data from the assay component ATG_GLI_CIS was analyzed into 1 assay endpoint. This assay endpoint, ATG_GLI_CIS, was analyzed with bidirectional fitting relative to DMSO as the negative control and baseline of activity. Using a type of inducible reporter, measures of mRNA for gain or loss-of-signal activity can be used to understand the reporter gene at the transcription factor-level as they relate to the gene GLI1. Furthermore, this assay endpoint can be referred to as a primary readout, because this assay has produced multiple assay endpoints where this one serves a reporter gene function. To generalize the intended target to other relatable targets, this assay endpoint is annotated to the dna binding intended target family, where the subfamily is zinc finger.
Human liver HepG2 cells are transiently transfected with multiple reporter transcription units (MRTUs) in 6-well plates using FuGene 6 reagent (Roche; 3 ml FuGene/1 mg DNA). The MRTU constructs are regulated by a cis-regulating element (promoter). […] A major difference between the CIS and TRANS system is that in CIS activities of endogenous TFs are measured, whereas the TRANS assay evaluates changes in activities of exogenous, chimeric NR-Gal4 proteins. […] At the end of 24 hour incubation, total RNA was isolated using TriZol reagent (Invitrogen). The isolated RNA is then reverse-transcribed using oligo(dT) primer and Mo-MLV reverse transcriptase (Invitrogen) with DNAse I (Ambion) treatment for 30 min. The one-tenth of the produced cDNA was amplified by PCR using Taq DNA polymerase (Invitrogen) and two reporter sequence-specific primers. The PCR products were fluorescently labeled by primer extension with 6-arboxyfluorescein (6-FAM) 5'-labeled reporter sequence-specific primer (2 min at 95 C, 20 s at 68 C and 10 min at 72 C) and these products were digested with 5U of HpaI (New England Biolabs) for 2h at 37 C. The fragments were purified using Qiaquick PCR columns (Qiagen), analyzed on an ABI 3130xL genetic analyzer (Applied Biosystems) with peak positions identified by using a set of X-rhodamine (ROX)-labeled MapMarker1000 molecular weight standards (BioVentures). The raw capillary electrophoresis data was processed using Attagraph software (Attagene).
With `CCOC(=O)[C@@H](C)Oc1ccc(Oc2nc3ccc(Cl)cc3o2)cc1` the outcome was “inactive”.
For `C=C(C)[C@H]1CC=C(C)C(=O)C1`, the outcome was “inactive”.
With `O=C1OC(=O)c2c(Br)c(Br)c(Br)c(Br)c21` the outcome was “inactive”.
In the case of `CCOc1ccc(NC(=O)CC(C)=O)cc1`, the outcome is reported as “inactive”.
With `CCCOCCO` the outcome was “inactive”.
With `Nc1ccccc1[N+](=O)[O-]` the outcome was “inactive”.
In the case of `FC(F)(F)COCC(F)(F)F`, the outcome is reported as “inactive”.
With `COc1ccc(N)c([N+](=O)[O-])c1` the outcome was “inactive”.
For `CC(C)CCCCCCCCCCCCCCC(=O)O`, the outcome was “inactive”.
For `CS(=O)(=O)c1ccc(Cl)cc1`, the outcome was “inactive”.
For `CC1CCC(C(C)C)C(O)C1` (stereo not given), the outcome was “inactive”.
In the case of `CC(=O)O[C@@H]1C[C@@H]2CC[C@@]1(C)C2(C)C`, the outcome is reported as “inactive”.
With `C#CC(C)N(C)C(=O)Nc1ccc(Cl)cc1` (stereo not given) the outcome was “inactive”.
With `CC(=O)O[C@@H]1CC2CCC1(C)C2(C)C` (stereo not given in full) the outcome was “inactive”.
In the case of `COc1ccccc1N=Nc1c(S(=O)(=O)O)cc2cc(S(=O)(=O)O)cc(NC(C)=O)c2c1O`, the outcome is reported as “inactive”.
In the case of `Cc1ncc([N+](=O)[O-])n1CCO`, the outcome is reported as “inactive”.
With `O=C(Nc1ccc2c(c1)Cc1ccccc1-2)C(F)(F)F` the outcome was “inactive”.
For `CC(C)c1ccccc1O`, the outcome was “inactive”.
For `CCCCCCCCCCCCCCN(CCO)CCO`, the outcome was “inactive”.
With `Nc1ccc2c(O)cc(S(=O)(=O)O)cc2c1` the outcome was “inactive”.
In the case of `CCC(C)c1cc([N+](=O)[O-])cc([N+](=O)[O-])c1OC(=O)OC(C)C` (stereo not given), the AC50 is reported as 27.1 µM (active).
With `CCNCCO` the outcome was “inactive”.
For `CCCCOC(=O)CCCCCCCC(=O)OCCCC`, the outcome was “inactive”.
For `CCOC(=O)COC(=O)c1cc(Oc2ccc(C(F)(F)F)cc2Cl)ccc1[N+](=O)[O-]`, the outcome was “inactive”.
In the case of `COC(=O)c1ccc(OC)cc1`, the outcome is reported as “inactive”.
For `CCOc1ccc(N=Nc2ccc(C=Cc3ccc(N=Nc4ccc(OCC)cc4)cc3S(=O)(=O)O)c(S(=O)(=O)O)c2)cc1`, the outcome was “inactive”.
With `CCCCCc1ccco1` the outcome was “inactive”.
In the case of `CCCCCC(C)=O`, the outcome is reported as “inactive”.
In the case of `O=[N+]([O-])c1cccc(Cl)c1`, the outcome is reported as “inactive”.
In the case of `Nc1c(S(=O)(=O)O)cc(Br)c2c1C(=O)c1ccccc1C2=O`, the outcome is reported as “inactive”.
With `CCOC(=O)C(C#N)=C(c1ccccc1)c1ccccc1` the outcome was “inactive”.
In the case of `CCCCCCC(C)Nc1ccc(Nc2ccccc2)cc1` (stereo not given), the outcome is reported as “inactive”.
For `CCCCCCCCCCCCN1CCCCCC1=O`, the outcome was “inactive”.
With `C=C(C)C(=O)OCC(CC)(COC(=O)C(=C)C)COC(=O)C(=C)C` the outcome was “inactive”.
In the case of `CN1CCOCC1`, the outcome is reported as “inactive”.
In the case of `O=CCc1ccccc1`, the outcome is reported as “inactive”.
For `COCCOC(=O)c1ccccc1C(=O)OCCOC`, the outcome was “inactive”.
For `CC1(C)C(=O)N(Cl)C(=O)N1Br`, the outcome was “inactive”.
In the case of `COC(C)(C)CCCC(C)CC=O` (stereo not given), the outcome is reported as “inactive”.
In the case of `C=Cc1ccc(C(C)(C)C)cc1`, the outcome is reported as “inactive”.
